This is a sample that favours compounds with a hit; in the whole collection about 13% have one here.
USP17 block: human USP17-like deubiquitinase inhibition; actives 6.5% (n = 47,000); purified USP17, Ub-rhodamine cleavage fluorescence, 3 h; AID 1645855; inhibition, % at 50 µM
USP28 inh: inhibitors of human USP28 deubiquitinase. Q96RU2. purified USP28, Ub-rhodamine cleavage fluorescence, 30 min. inhibition, % at 25 µM. actives 3% (n = 47,000). AID 1645857
USP30 inh: human USP30 deubiquitinase inhibition | Q70CQ3 | purified USP30, Ub-rhodamine cleavage fluorescence | inhibition, % at 25 µM | actives 5.3% (n = 47,000) | AID 1645860
OTUD3 block: blocks human OTUD3 ubiquitin-rhodamine cleavage; purified OTUD3, Ub-rhodamine fluorescence, 2 h; inhibition, % at 25 µM; actives 0.7% (n = 47,000); AID 1645858
USP8 inh: blocks human USP8 ubiquitin-rhodamine cleavage. P40818. purified USP8, Ub-rhodamine cleavage fluorescence, 30 min. inhibition, % at 20 µM. actives 4.2% (n = 47,000). AID 1645853
USP10 block: human USP10 deubiquitinase inhibition | Q14694 | purified USP10, Ub-rhodamine fluorescence, 60 min | inhibition, % at 20 µM | actives 1.1% (n = 47,000) | AID 1645856
The depositor's hits bear a star; . = no result shown. Cut-off read from the data, not from the text of the source: active = inhibition above about 30%; inactive = the rest.

SMILES | USP17 block | USP28 inh | USP30 inh | OTUD3 block | USP8 inh | USP10 block
CC(C)=CCC[C@](C)(O)[C@H]1CC[C@]2(C)[C@@H]1CC[C@@H]1[C@@]3(C)CC[C@H](O)C(C)(C)[C@@H]3CC[C@]12C | 22.5 | 3.2 | 4.6 | 6.5 | 9.0 | 16.9
Cc1nn(-c2ccc(Cl)cc2)c2[nH]c(=O)c(CNCCN(C)C)cc12 | 0.3 | -30.8 | -95.3 | -17.2 | 53.4* | -8.6
COc1ccc(-c2cc(C(=O)Nc3cccc(Br)c3)c3ccccc3n2)cc1 | 11.7 | 4.0 | 19.1 | 12.8 | 24.6 | 5.6
COc1ccc(C2CC(=O)N(c3cccc(F)c3)C(=O)C2)cc1OC | -8.3 | 0.2 | -20.7 | -4.7 | 0.7 | -0.2
Cc1c(-c2nsc(NC(=O)c3ccc(Cl)cc3)n2)nnn1-c1ccccc1F | 38.7* | 64.2* | 86.3* | 26.8 | 86.5* | 43.3*
COc1ccc(OC)c(N(C(=O)CCCC(=O)Nc2ccccn2)C(C(=O)NC2CCCCC2)c2ccc(F)cc2)c1 (centres undefined) | 35.3* | -3.9 | 9.0 | -3.0 | 6.0 | 10.9
COc1ccc(-c2cc3n(C)c(C)c(CCC(=O)NCc4ccc(F)cc4)c(=O)n3n2)cc1 | 65.5* | 16.7 | 53.8* | 14.1 | 5.8 | -0.6
O=C(Nc1ccc(CN2CCOCC2)cc1)c1cccc(Br)c1 | -4.2 | 38.1* | 5.4 | -4.3 | -7.9 | -0.7
O=C(Cc1cccc(Cl)c1)NCCN1CCC(O)(c2cccc(F)c2)CC1 | 7.5 | 17.0 | 33.8* | 4.7 | 3.1 | -1.9
O=c1ccc(-c2noc(Cc3cccc(Cl)c3)n2)c[nH]1 | -5.5 | 68.3* | -92.5 | -14.4 | -46.0 | -8.1
O=C(c1cc2ccccc2[nH]1)N1CCOCC1CCc1cnccn1 (centres undefined) | 1.2 | -2.8 | 15.3 | -1.2 | 0.5 | 0.0
COc1cc(C(=O)NC2(C(F)(F)F)C(=O)Nc3c2c(=O)n(C)c(=O)n3C)cc(OC)c1OC (centres undefined) | -0.8 | -5.9 | -3.6 | -4.1 | -4.5 | 1.2
N#Cc1ccc(COC(=O)c2ccc3ccccc3n2)cc1 | -14.0 | 64.2* | -28.8 | -20.5 | -5.3 | -3.1
O=C(Nc1nc(-c2ccccc2)c2ccccc2n1)c1ccc(Cl)cc1 | -0.1 | 33.5* | 28.6 | 16.4 | 0.4 | 11.0
O=C(Nc1ccccc1)C1CCc2nc(N3CCCCC3)ncc2C1 (centres undefined) | -17.7 | -14.6 | -41.0 | -18.4 | -26.0 | -4.7
CCOC(=O)c1c2ccc(OCC(=O)NCc3ccco3)cc2n2ccccc12 | 20.3 | -29.4 | -184.7 | -23.7 | 63.1* | -6.0
O=C(O)c1c(CNCc2ccco2)c2ccccc2n1Cc1ccccc1F | -13.7 | -3.8 | -14.3 | -2.9 | -28.8 | 2.0
O=S(=O)(NCC(O)c1ccccc1)c1ccc(-c2ccccn2)s1 (centres undefined) | -11.7 | -5.0 | -1.4 | -12.5 | 0.0 | 1.4
Cc1c(C(=O)Nc2ccccn2)oc2c(Cl)cccc12 | 32.7* | 22.6 | 48.1* | 17.2 | 0.0 | 0.0
COc1ccc(C(=O)Nc2ccc3c(c2)C(=O)N(C)c2ccccc2O3)cc1 | 6.5 | 70.6* | 3.8 | 0.3 | 8.3 | 5.1
Cc1cc(C)c(C(=O)CSc2nnc(-c3cccnc3)n2C)cc1C | 0.1 | -2.0 | 2.0 | 3.7 | 3.9 | -3.6
COc1ccc(CC(=O)Nc2ccc(C)c(S(=O)(=O)Nc3ccccc3OC)c2)cc1 | 1.0 | 0.1 | 4.1 | 0.2 | 0.4 | 10.3
O=C(COc1nc2ccccc2nc1N1CCOCC1)Nc1ccc2c(c1)OCO2 | 10.8 | -29.2 | -92.2 | -32.2 | -7.2 | -2.5
Cc1ccc(S(=O)(=O)N(C)C)cc1NC(=O)Cc1ccc(Cl)c(Cl)c1 | 14.2 | 92.5* | 24.9 | 10.3 | 5.3 | 4.8
COc1ccc(Cn2nnc(-c3cccc(F)c3)n2)cc1F | 5.0 | 49.1* | 2.2 | 1.6 | -33.1 | 7.1
SMILES | USP17 block | USP28 inh | USP30 inh | OTUD3 block | USP8 inh | USP10 block
NC(=O)c1cc(CC2CCCN(c3ncccn3)CC2)ncn1 (centres undefined) | -5.2 | 3.3 | -0.8 | -0.5 | -16.1 | 2.6
COc1ccc(CCNCc2cc3c(C)nn(-c4ccc(Cl)cc4)c3[nH]c2=O)cc1OC | 28.9 | 8.5 | -33.5 | 5.6 | 78.0* | -1.0
COCCCNC(=O)c1ccc(Cn2c(=O)c3ccccc3n(CC(=O)NC3CCCCC3)c2=O)cc1 | 61.8* | 20.3 | 45.8* | 21.3 | 0.5 | 1.3
COc1ccc(-c2cc(NC(=O)c3ccccc3)n(C3CCS(=O)(=O)C3)n2)cc1 (centres undefined) | 5.3 | 8.1 | 10.5 | 9.6 | 10.7 | 1.5
CS(=O)(=O)c1ccc(NCCCN2CCOCC2)c(F)c1 | -6.4 | -0.1 | 7.9 | -4.9 | -0.2 | 0.0
COc1ccc(-c2nnn(Cc3ccc(-c4ccccc4)cc3)n2)cc1OC | 4.2 | -3.8 | 1.4 | -4.5 | 14.2 | 2.8
O=C(NC1CCCc2ccccc21)c1cc(Cl)ccn1 (centres undefined) | . | 6.9 | -13.9 | 13.6 | 21.4 | -7.8
CC/C=C\C/C=C\C/C=C\CCCCCCCC(=O)O | 87.6* | 73.8* | 52.8* | 72.9* | 38.7* | 54.0*
O=C(COC(=O)c1cc2ccccc2cc1O)Nc1ccc(Cl)cn1 | -2.3 | 0.0 | -71.4 | 0.4 | 36.8* | -7.6
CCc1ccc(C2CN3C(=O)CN(Cc4ccco4)C(=O)[C@]3(C)c3[nH]c4ccccc4c32)cc1 (some centres undefined) | -15.3 | -14.6 | -74.5 | -6.3 | -2.1 | -8.2
COc1cccc(CNC(=O)N2CC(c3nc(C)no3)C3(CCOCC3)C2)c1 (centres undefined) | -17.2 | 1.4 | -1.2 | 0.0 | -95.7 | -0.6
Cc1nn(-c2ccccc2)c2[nH]c(=O)c(CNCC3CCCO3)cc12 (centres undefined) | 8.7 | -3.5 | -18.0 | 0.6 | 2.2 | 3.3
COc1ccccc1Cc1nc(-c2cn(-c3cccc(F)c3)nn2)no1 | 13.1 | 19.5 | 33.5* | 13.4 | 19.8 | 8.9
COc1ccc(N2CCn3c(SCC(=O)Nc4cccc(F)c4)nnc32)cc1 | 36.7* | 8.5 | 34.3* | 13.7 | 31.0* | 12.0
CNc1nc(C2CCCN(C)C2)nc2c1CN(S(=O)(=O)c1c(C)noc1C)CC2 (centres undefined) | -1.7 | -2.1 | -16.9 | -3.8 | 2.9 | -3.4
COc1ccc(CN2CCCC23CCCN(C(=O)CCc2cccnc2)C3)cc1F (centres undefined) | 41.5* | 92.6* | 96.3* | 44.4* | -73.2 | -1.5
COc1ccc(/C=C/C(=O)Nc2ccc(OC)nc2)cc1 | 22.7 | 17.1 | -44.8 | -6.1 | -14.2 | -5.7
CC(C)(C)Cc1nnc(-c2cnc3onc(C4CCCC4)c3c2)o1 | 7.1 | 6.3 | -36.3 | 10.6 | 35.4* | 0.9
CC(=O)Nc1ccc(CN2CCN(c3cnn4c(C5CC5)nnc4c3)CC2)cc1 | 10.1 | 10.2 | 32.7* | 6.1 | 18.0 | 2.3
CCN1CCN(c2ccc(NC(=O)c3ccc(OC)cc3)cn2)C1=O | 21.9 | 45.2* | 8.5 | 8.9 | 12.3 | 1.8

Assay outcomes from PubChem BioAssay.
